Pf Dd2 inh – P. falciparum Dd2 growth inhibition | SYBR Green, 72 h; hits give low values | activity change, % at 10 µM | 2.3% of 94,000 active | AID 1159554; in the data active = activity change below about -80%; inconclusive = no clear call, values can overlap the other calls
C diff HTS – blocks growth of Clostridium difficile; Clostridium difficile clinical isolate growth, OD600, 24 h; hits give low values; growth activity, negative = inhibition, % at 16 µg/mL (by protocol); 0.25% of 86,000 active;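 active = mean growth activity at or below -80% and every replicate also at or below -80%; inconclusive = mean at or below -80% but some replicate above -80%; inactive = mean growth activity above -80%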
T cruzi growth-1 – T. cruzi proliferation inhibition. T. cruzi beta-gal in NIH3T3, GalScreen luminescence, 90 h. inhibition, % at 8.34 µM. 5.9% of 77,000 active. AID 624255;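 active = mean inhibition above about 93%, with at least 55% of replicates each passing it, limit read from the data, passing the limit was not always enough; inconclusive = only one of those two conditions holds; inactive = neither condition holds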
T cruzi growth-2 – inhibitors of T. cruzi proliferation | 72% of 5,600 active | shares compounds with T cruzi growth-1 | T. cruzi beta-gal in NIH3T3, GalScreen luminescence, 90 h | inhibition, % at 8.35 µM;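 active = mean replicate inhibition above about 95% and at least 55% of replicates individually reaching it, limit read from the data; inconclusive = only one of the two criteria is met; inactive = neither criterion is met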
T cruzi growth-3 – inhibitors of T. cruzi proliferation. 21% of 5,600 active. T. cruzi beta-gal in NIH3T3, GalScreen luminescence, 90 h. AID 651740. shares compounds with T cruzi growth-1. inhibition, % at 2.09 µM;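 active = mean inhibition above about 95%, with at least 55% of replicates also reaching it, limit read from the data; inconclusive = meets just one of the two conditions; inactive = meets neither condition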
3T3 cytotox – kills mouse NIH/3T3 fibroblasts | cytotoxicity (signal decrease), % at 8.35 µM | shares compounds with T cruzi growth-1 | 14% of 5,600 active | NIH/3T3 viability, CellTiter-Glo ATP luminescence, 90 h | AID 651742;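 active = mean signal decrease across replicates above about 35% based on untreated-well scatter, with enough replicates individually passing, limit read from the data; inconclusive = no rule stated though some were filed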
3T3 cytotox 2 – NIH/3T3 (mouse) viability loss | inhibition, % at 24.9 µM | NIH/3T3 viability, CellTiter-Glo ATP luminescence, 90 h | 56% of 5,600 active | shares compounds with T cruzi growth-1 | AID 651744;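 active = mean loss of cell viability signal at or above a set limit, and enough replicates individually reaching it; inconclusive = meets only the mean limit or only the replicate share; inactive = meets neither condition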
Hits are given with their value; n = inactive; u = inconclusive; x = not tested or not shown. The list is not random: actives were taken first. Their share in the collection is about 6.8%.

SMILES	Pf Dd2 inh	C diff HTS	T cruzi growth-1	T cruzi growth-2	T cruzi growth-3	3T3 cytotox	3T3 cytotox 2
C=CCN1C(=O)[C@]2(O[C@H](CCO)[C@@H]([Si](C)(C)c3ccc(OC)cc3)[C@@H]2C)c2cc(N3CCCCC3=O)ccc21	x	n	x	x	x	x	x
N#Cc1cccc(-c2ccc([C@H]3[C@@H](CO)N4CCCCN(C(=O)Nc5ccc(F)cc5)C[C@@H]34)cc2)c1	n	n	123	109	n	n	n
CN(C)C(=O)c1ccc(-c2ccc3c(c2)[C@H]2[C@H](CCN2S(=O)(=O)c2cn(C)cn2)[C@@H](CO)N3)cc1	n	n	n	x	x	x	x
C[C@@H]1CN([C@@H](C)CO)C(=O)c2cc(/C=C/c3ccccc3)cnc2O[C@H]1CN(C)Cc1ccc2c(c1)OCO2	n	n	111	101	108	58	102
CO[C@H]1CN(C)C(=O)c2ccc(NS(=O)(=O)c3c(C)noc3C)cc2OC[C@H](C)NC[C@@H]1C	n	x	n	x	x	x	x
C[C@@H]1CN([C@@H](C)CO)S(=O)(=O)c2ccc(C#C[C@@H](C)O)cc2O[C@H]1CN(C)CC1CC1	n	n	n	x	x	x	x
COCC#Cc1ccc2c(c1)O[C@@H](CN(C)Cc1ccc3c(c1)OCO3)[C@@H](C)CN([C@@H](C)CO)S2(=O)=O	n	n	x	x	x	x	x
C[C@H](CO)N1C[C@H](C)[C@H](CN(C)C(=O)C2CC2)Oc2cc(-c3ccccc3F)ccc2S1(=O)=O	n	n	108.8	n	n	n	64.5
COc1ccc(CN(C)C[C@H]2OCCCC[C@@H](C)Oc3ccc(NC(=O)C4CCCCC4)cc3C(=O)N([C@@H](C)CO)C[C@H]2C)cc1	n	x	105	n	n	n	76
C[C@@H]1CN([C@@H](C)CO)C(=O)c2cc(/C=C/c3ccccc3)cnc2O[C@H]1CN(C)Cc1ccncc1	n	n	120.0	113.6	n	n	n
C[C@H](CO)N1C[C@H](C)[C@H](CN(C)Cc2ccc(C(=O)Nc3ccccc3N)cc2)Oc2ccc(NS(=O)(=O)c3ccc(F)cc3)cc2C1=O	n	n	n	x	x	x	x
O=C(C[C@@H]1CC[C@@H]2[C@H](COC[C@@H](O)CN2Cc2ccccc2F)O1)N1CCc2ccccc2C1	n	x	n	x	x	x	x
C[C@@H]1CCCCO[C@@H](CN(C)Cc2ccc3c(c2)OCO3)[C@H](C)CN([C@@H](C)CO)C(=O)c2cc(NC(=O)CCC(F)(F)F)ccc2O1	n	n	n	x	x	x	x
CCCC(=O)Nc1ccc2c(c1)C(=O)N(C)C[C@H](OC)[C@H](C)CN(C(=O)c1cnccn1)[C@H](C)CO2	n	n	n	x	x	x	x
CCCC#Cc1ccc([C@@H]2[C@@H](C#N)N(C(=O)C3CCCCC3)[C@@H]2CO)cc1	n	n	103	100	n	n	n
CO[C@@H]1CN(C)C(=O)c2ccc(NS(=O)(=O)c3cccc(Cl)c3)cc2OC[C@@H](C)NC[C@H]1C	n	x	n	x	x	x	x
COc1ccccc1-c1ccc([C@@H]2[C@@H](C#N)N(C(=O)NC(C)C)[C@@H]2CO)cc1	n	n	99.3	95.9	n	n	38.2
CN(C)C(=O)c1ccc(-c2ccc([C@H]3[C@H]4CN(C(=O)C5CC5)CCCCN4[C@H]3CO)cc2)cc1	n	n	n	x	x	x	x
Cc1noc(C)c1NC(=O)N(C)C[C@@H]1Oc2ccc(NC(=O)Nc3ccccc3)cc2CC(=O)N([C@@H](C)CO)C[C@H]1C	n	n	n	x	x	x	x
O=C(Nc1ccccc1F)N1CC(=O)N2[C@H](CO)[C@H](c3ccc(-c4ccccc4)cc3)[C@@H]2C1	n	n	x	x	x	x	x
